# Only some compounds are listed: those with a hit (about 1.8% of all), similar ones and a draw of the others.
# IEC-6 tox: cytotoxicity in IEC-6 intestinal epithelial cells, primary screen, cytotoxicity control for KLF5 inhibitor project, cell-based, luminescence; inhibition, % at 5 µM; AID 1825, 2009; 0.78% of 290,000 active; IEC-6 cytotoxicity, luminescence viability; in the data active = inhibition above about 22%;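 also: 0% = plate median of test compound wells and 100% = cytotoxic reference compound wells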
# Ba/F3 V617F tox: reduced viability of JAK2V617F-dependent Ba/F3 cells, primary screen, JAK2V617F inhibitor project, cell-based, Ba/F3 EpoR-JAK2V617F, luminescence; ATP luminescence; inhibition, % at 5.6 µM; 1.1% of 220,000 active; AID 1446, 2008;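 active = inhibition above the campaign mean plus 3 SD over all tested compounds, cut at about 24% in these data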;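 also: cytokine-independent growth of Ba/F3 cells driven by EpoR plus mutant JAK2; 0% = DMSO-treated cells and 100% = JAK inhibitor I control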
# APP 5UTR inh: inhibitors of APP translation via 5'UTR reporter, primary screen, APP 5'UTR luciferase, SH-SY5Y cells; SH-SY5Y APP 5'UTR-luciferase reporter, luminescence; inhibition, % at 2 µM; 0.82% of 190,000 active; AID 1285, 2008;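 active = inhibition above a set limit, derived from the sample mean plus 3 SD, cut at about 45% in these data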
# KLF5 inh: KLF5 expression inhibitors, primary screen, DLD-1 cells, luminescence | DLD-1 KLF5 promoter-luciferase reporter | inhibition, % at 5 µM | AID 1700, 2009 | 0.23% of 290,000 active;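 active = inhibition above a per-plate limit of that plate's mean compound inhibition plus 3 SD, cut at about 60% in these data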;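 also: 0% = DMSO wells and 100% = LY294002 at 200 µM; higher means less KLF5 promoter-driven luciferase light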
# BaF3 tox: parental Ba/F3 cell viability inhibition, counter-screen for JAK2V617F inhibitor project, murine pro-B, CellTiter-Glo luminescence; CellTiter-Glo ATP luminescence; inhibition, % at 5.6 µM; 1.1% of 220,000 active;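 active = inhibition above a per-campaign cutoff, the mean inhibition of all tested compounds plus 3 SD, cut at about 27% in these data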;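 also: 0% = DMSO wells and 100% = JAK Inhibitor I control wells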
# Starred values were filed as active, the others as inactive; x = no result shown.
SMILES,IEC-6 tox,Ba/F3 V617F tox,APP 5UTR inh,KLF5 inh,BaF3 tox
Cc1ccc(C(=O)Nc2ncc([N+](=O)[O-])s2)cc1,14.3,x,x,86.9*,x
CCCC(=O)N/C(N)=N/c1nc(C)c2cc(C)ccc2n1,0.0,12.7,x,-7.4,19.5
O=C(Cc1cccs1)N/N=C/c1ccccc1,-1.5,-3.8,x,-21.0,-0.2
Cc1cccc(N2CCN(C(=O)c3ccc4ncsc4c3)CC2)c1C,35.7*,59.5*,79.9*,47.2,54.0*
O=C(Cc1cccc2ccccc12)N/N=C/c1ccc(Sc2cccc3cccnc23)o1,0.5,-4.4,54.4*,-1.6,1.0
CCCn1c(=O)c2ccccc2n2c(SCC(=O)N3CCc4ccccc4C3)nnc12,1.6,0.9,60.9*,-0.5,7.7
CCOc1ccc(CCNC(=O)c2cc(C)nn2-c2ccccc2)cc1,-5.4,-1.0,x,-30.7,-9.3
Cc1cccc(N2C(=O)N3[C@@H]4c5ccccc5OC[C@@H]4[C@@H](c4ccccc4)[C@@]3(C)C2=O)c1,-2.6,x,x,10.0,x
Nc1c(Cl)ncnc1NCCc1ccc(O)cc1,5.7,4.9,x,-20.1,29.0*
Oc1ccc(/C=N/N2CCN(C3c4ccccc4-c4ccccc43)CC2)cc1,0.1,0.1,x,-30.5,-3.5
C/C(=C\C(=O)c1ccc(Cl)cc1)Nc1ccc(N2CCOCC2)cc1,6.4,33.3*,-9.2,0.4,28.2*
Cc1cc(C)c2c(CCl)cc(=O)oc2c1,-7.3,-4.0,94.2*,-8.0,-7.9
Cc1ccc(F)cc1CNC(=O)C1CCC(=O)N(CCCN2CCCC2=O)C1 (stereo unspecified),3.6,x,x,-34.9,x
Cc1ccc(N2CCN(C(=S)Nc3ccc(Cl)cc3)CC2)cc1,-1.9,x,x,-1.9,x
CCOc1ccc(-c2nc(CSCC(=O)NCc3ccco3)c(C)o2)cc1,1.0,-2.9,48.5*,18.1,2.4
O=C(N/N=C/c1sc2ccccc2c1O)c1ccccc1,4.1,-2.5,52.6*,-18.2,5.9
CC1=[N+](C)c2ccc3ccccc3c2C1(C)C,-4.4,53.4*,12.2,-19.8,54.1*
Cc1cc(C)cc(-n2c(C)cc(/C=N/NC(=O)CN(c3c(C)cccc3C)S(C)(=O)=O)c2C)c1,-3.5,-1.4,90.2*,-14.6,2.4
Cc1cccc(NC(=O)CCN2CCCC(C)C2)c1 (stereo unspecified),3.1,x,x,-44.7,x
CCN1CCN(CCCN(Cc2ccco2)C(=S)Nc2ccc(C)c(Cl)c2)CC1,1.4,37.2*,3.2,-4.3,31.8*
Cc1cccc(C=Nc2ccccc2C(N)=O)c1,9.0,8.7,1.4,13.4,9.2
CC(C)(C)c1ccc(CSc2nnc(-c3ccccn3)n2Cc2ccco2)cc1,-2.5,-0.9,-10.1,-30.4,5.5
COc1cccc(COc2ccc3c(C)cc(=O)oc3c2)c1,-2.5,x,x,-183.5,x
CCCc1c(CC)c(=N)c2ccccc2n1C,6.0,70.8*,-2.5,-8.5,65.0*
CN1C(=O)NC(NC(=O)c2ccco2)(C(F)(F)F)C1=O (stereo unspecified),-4.5,-1.8,-3.3,-24.6,0.1
SMILES,IEC-6 tox,Ba/F3 V617F tox,APP 5UTR inh,KLF5 inh,BaF3 tox
CC1(C)C2CCC1(C)C(OCC[N+](C)(C)CC(=O)OC1CCCCC1)C2 (stereo unspecified),1.8,99.9*,10.1,6.5,82.6*
COc1ccc(C(=O)N2CCOC2CNC(=O)C(=O)NCc2ccc(Cl)cc2)cc1 (stereo unspecified),-0.4,1.2,-7.3,-5.5,62.6*
Cc1ccc(NC(=O)Cc2sc(C)nc2-c2ccc(C)cc2)cc1,2.0,20.6,-8.1,6.0,39.4*
O=C(Oc1ccccc1C(=O)Nc1ccccc1)c1ccccc1Br,7.5,-0.3,58.5*,-49.4,5.3
CCCCN(Cc1ccco1)S(=O)(=O)c1ccc(-c2ccc(=O)[nH]n2)s1,-0.6,x,x,-53.9,x
Cc1ccc(C)c(OCC(O)CN2CCC(CN3C(=O)c4cccc5cccc(c45)C3=O)CC2)c1 (stereo unspecified),-5.3,-2.0,69.3*,8.8,6.2
Cc1nc(C(F)(F)F)c(C(=O)N/N=C(\N)c2ccccn2)s1,5.2,1.3,56.6*,16.1,7.6
C=CCn1cc(C(=O)NCCCN(CC)CC)c(=O)c2cc(S(=O)(=O)N3CCC(C)CC3)ccc21,5.7,x,x,1.6,x
S=C(NCCc1ccccc1)Nc1cccc2cnccc12,11.4,17.1,-5.6,4.5,42.2*
Cc1ccc(S(=O)(=O)NCc2ccncc2)c(C)c1C,18.6,55.1*,9.8,26.2,83.9*
COC(=O)Nc1ccc(S(=O)(=O)N2CCCCC2C(=O)O)cc1 (stereo unspecified),0.6,-3.0,2.6,-17.2,4.6
Cc1ccc(C(=O)Nc2ccc3ccccc3c2)cc1,0.2,x,x,71.6*,x
COc1cc(C)c(Cl)c(C)c1S(=O)(=O)NCc1cccnc1,-8.8,-1.0,45.6*,11.2,4.0
Cc1cccc(C(=O)Nc2cccc3cccnc23)c1,8.3,x,x,-93.8,x
O=C(COC(=O)CCc1ccc(S(=O)(=O)N2CCOCC2)cc1)NCc1ccc(Cl)cc1,4.1,4.0,-13.0,-8.8,8.0
Cc1ccc2c(c1)N(C)/C(=C/c1cccc[n+]1C)S2,18.6,x,x,15.9,x
COC(=O)c1ccc(NC(=O)CSc2nnc(COc3ccc4c(c3)CCCC4)o2)cc1,-6.0,-3.1,-3.3,7.4,96.4*
CCOCC(=O)Nc1cccc(C(=O)OCC)c1,-1.8,-3.0,10.4,-2.5,97.7*
COc1ccc(-c2ncncc2-c2csc(C)n2)c(O)c1,-2.0,-1.8,-0.2,-11.5,31.7*
CC(=O)Nc1nc(C2CC2)cc(-c2ccccc2)c1C#N,4.8,-1.3,18.8,-21.2,2.5
Cc1cccc(N2C(=O)C(Oc3ccc(Cl)cc3Cl)C2C=O)c1C (stereo unspecified),-3.3,-2.0,9.1,-16.4,8.5
CC(C)c1ccc(/C=N/NC(=O)c2ccccc2Cl)cc1,21.0,23.3,61.4*,-9.4,4.6
COc1cccc(CN2CC(C(=O)NCCCn3ccnc3C)CCC2=O)c1 (stereo unspecified),-2.5,x,x,-32.4,x
CC(C)c1ccc2c(c1)CCC1C(C)(CN)CCCC21C (stereo unspecified),-1.8,96.4*,x,-18.6,79.4*
CC1CN(CC(=O)Nc2nc(-c3ccc(Cl)cc3)cs2)CC(C)O1 (stereo unspecified),3.7,x,x,-21.0,x
SMILES,IEC-6 tox,Ba/F3 V617F tox,APP 5UTR inh,KLF5 inh,BaF3 tox
C[N+](C)(CC#Cc1ccccc1)CC(=O)c1ccccc1,-2.2,-0.9,-16.5,-8.8,10.6
Cn1nnnc1SCC(=O)Nc1ccc(S(=O)(=O)N2CCOCC2)cc1,-8.1,-1.8,x,0.1,-1.8
CC1CCN(c2nc3ccc(C(=O)O)cc3s2)CC1,-2.9,-1.4,45.6*,61.5,2.6
Cc1sc2ncnc(NCc3ccccc3)c2c1C,9.1,12.7,-5.4,4.8,35.0*
COC(=O)c1c(C)[nH]c(C(=O)N2CCN(c3ccc(OC)cc3)CC2)c1C,-0.7,1.1,7.3,-33.8,9.0
O=C(Nc1ccc(N2CCCC2)cc1)c1ccc(Br)o1,1.6,2.6,-56.6,-77.2,2.5
